Test [1] can be described thus: qHTS profiling of the MIPE4 collection as inhibitors of Plasmodium falciparum (3D7) proliferation (AID 743344).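 Note: scaled between DMSO vehicle wells and 0.29 µM artemisinin as full inhibition.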 The following applies: P. falciparum 3D7 in erythrocytes, SYBR Green DNA fluorescence, 72 h; at 28.5 µM unless noted. In outline:
(§1)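 Parasite DNA was quantified by SYBR Green I fluorescence (ex 485, em 535 nm) after overnight lysis in saponin/Triton buffer at room temperature. Cultures at 0.3% parasitemia and 2.5% hematocrit were first exposed to compound for 72 h at 37 C; signals were normalised to artemisinin (0.29 uM) and vehicle wells.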

Test [2] in a line: qHTS profiling of the MIPE4 collection as inhibitors of Plasmodium falciparum (DD2) proliferation (AID 743345). The following applies: P. falciparum Dd2 in erythrocytes, SYBR Green DNA, 72 h; at 28.5 µM unless noted. In outline:
as §1
On the technique in general: qHTS replaces the single test concentration by a dilution series.

Test [3] is described as follows: qHTS profiling of the MIPE4 collection as inhibitors of Plasmodium falciparum (DD2) proliferation (Rep 2) (AID 743346). To be noted: P. falciparum Dd2 in erythrocytes, SYBR Green DNA, 72 h; at 28.5 µM unless noted. A digest of the protocol: as §1
Test [4] is described as follows: qHTS profiling of the MIPE4 collection as inhibitors of Plasmodium falciparum (HB3) proliferation (AID 743347).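 Note: plate controls were DMSO vehicle wells for no effect and artemisinin wells for full effect.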 To be noted: P. falciparum HB3 in erythrocytes, SYBR Green DNA, 72 h; at 28.5 µM unless noted. In outline: as §1
The nature of test [5]: High-throughput drug toxicity screening in the BPDCN cell line Gen2.2 (AID 1224824).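 Note: cells exposed to compounds for 48 h before reading.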 The following applies: Gen2.2 BPDCN cells; at 45.8 µM (top of the series) unless noted. A digest of the protocol:
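Seed 500 exponentially growing Gen2.2 cells/well; add compounds by pin tool; incubate 48 h, 37 °C, 5% CO2; add CellTiter-Glo, 15 min RT; read luminescence. % activity vs DMSO (100%) and bortezomib (0%).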

Test [6] is described as follows: High-throughput drug toxicity screening in the BPDCN cell line Cal-1 (AID 1224825). To be noted: Cal-1 BPDCN cell viability, qHTS; at 45.8 µM (top of the series) unless noted. In outline:
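CellTiter-Glo luminescence after 48 h compound exposure; percent activity scaled with DMSO as 100% and bortezomib (9.2 uM final) as 0%. Cal-1 cells seeded at 500/well in RPMI, 10% FBS, no phenol red.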

The nature of test [7]: qHTS assay for measurement of the activity of small molecule inhibitors on Zika virus induced Caspase-3 activity in human iPSC derived neural progenitor cells (hNPCs) (AID 1224857; active = well fitted inhibition curve with a large enough effect; note: % of control where 0% means no effect; nearly all actives have a fitted effect of over 65% in size). In outline:
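hNPCs seeded 350 cells/well, cultured 16–20 h; compounds added 1 h before ZIKV (2 FFU/cell), 37 C 6 h. Caspase-Glo 3/7 luminescence after 30 min RT; % inhibition from induction scaled to uninfected (0%) and infected (100%) wells.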

Test [8] in a line: qHTS assay for measurement of the activity of small molecule inhibitors on Zika virus induced Caspase-3 activity in human astrocytoma cells (AID 1224859; active = well fitted inhibition curve with a large enough effect;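 note: plate controls were ZIKV-infected untreated cells for no effect and uninfected cells for full effect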). In outline:
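Luminescence read-out (Caspase-Glo 3/7, 30 min RT) of caspase activity in SNB-19 cells infected 6 h with ZIKV, 2 FFU/cell, after 1 h compound pretreatment; % inhibition from induction normalised to uninfected (0%) and infected (100%) wells.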

A short description of test [9]: qHTS Screen of the MIPE 4.0 Collection Against Ewings Sarcoma (RDES) (AID 1259252; active = well fitted inhibition curve with a large enough effect; note: nearly all actives have a fitted effect of over 35% in size; note: potency is the fitted concentration of half-maximal effect). A digest of the protocol: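 Viability screen: 48 h incubation at 37C, 95% humidity, 5% CO2 with serially titrated compound, followed by CellTiter-Glo readout.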

Molecules are shown by their SMILES. Results filed as inconclusive are left out. Calls of active or inactive are those of the source. Unless noted, the rule behind the calls is not given here.

`CCNC(=O)c1noc(-c2cc(C(C)C)c(O)cc2O)c1-c1ccc(CN2CCOCC2)cc1` showed a parasite growth, % of DMSO control in test [1] of 5.56%. For the same compound, in [2], the parasite growth remaining, % of DMSO control (lower = more inhibition) turned out to be 7.71%. Besides, the parasite growth, % of control (lower = inhibition) in test [3] was 9.57%. For the same compound, in [4], the growth, % of control stood at 4.24%. The cell viability, % of control (lower = more cytotoxic) in [5] came to 14.2%. For the same compound, the viability (% of control) in test [6] worked out at 7.68%. For the same compound, the Potency entry in [7] and in test [8] was “inactive” in each case. For the same compound, the Potency in test [9] is 0.105 µM (active).

Compound `O=C(O)CCC=CCC[C@@H]1[C@H](N2CCCCC2)[C@@H](O)C[C@@H]1OCc1ccc(-c2ccccc2)cc1` yielded a parasite growth, % of DMSO control in test [1] of 67.9%. In addition, the parasite growth remaining, % of DMSO control (lower = more inhibition) in test [2] is 92.8%. For the same compound, in test [3], the parasite growth, % of control (lower = inhibition) was 62.3%. In [4], this compound returned a growth, % of control of 63%. Moreover, in [5], the cell viability, % of control (lower = more cytotoxic) came to 169%. Moreover, in test [6], the viability (% of control) came out at 63%. Besides, the Potency result in [7], in [8] and in [9] was “inactive” throughout.

Compound `CC[C@H](C)C(=O)O[C@H]1C[C@H](O)C=C2C=C[C@H](C)[C@H](CC[C@@H](O)C[C@@H](O)CC(=O)O)[C@H]21` gave a parasite growth, % of DMSO control in [1] of 96%. For the same compound, the parasite growth remaining, % of DMSO control (lower = more inhibition) in [2] came out at 105%. Besides, the parasite growth, % of control (lower = inhibition) in test [3] was 162%. The growth, % of control in test [4] came to 101%. In test [5], the cell viability, % of control (lower = more cytotoxic) was 113%. Further, the viability (% of control) in test [6] is 113%. Further, the Potency result in test [7], in [8] and in test [9] was “inactive” in each case.

In [1], `CS(=O)(=O)c1ccc(C2=C(c3ccccc3)C(=O)OC2)cc1` displayed a parasite growth, % of DMSO control of 94.3%. For the same compound, the parasite growth remaining, % of DMSO control (lower = more inhibition) in [2] is 83.1%. Moreover, in test [3], the parasite growth, % of control (lower = inhibition) stood at 70.8%. Further, in test [4], the growth, % of control stood at 58.5%. Moreover, the cell viability, % of control (lower = more cytotoxic) in [5] stood at 123%. The viability (% of control) in [6] was determined as 109%. For the same compound, the Potency result in test [7], in test [8] and in [9] was “inactive” throughout.

In the case of `C[C@@H]1O[C@@H](O[C@H]2CC[C@@]3(C)[C@H](CC[C@@H]4[C@H]3C[C@@H](O)[C@]3(C)[C@@H](C5=CC(=O)OC5)CC[C@]43O)C2)C[C@H](O)[C@@H]1O[C@H]1C[C@H](O)[C@H](O[C@H]2C[C@H](O)[C@@H](O)[C@@H](C)O2)[C@H](C)O1` (stereo in doubt), in test [1], the parasite growth, % of DMSO control amounted to 57.6% [at 57.5 µM]. The parasite growth remaining, % of DMSO control (lower = more inhibition) in [2] was determined as 91.8% [at 57.5 µM]. In test [3], the parasite growth, % of control (lower = inhibition) is 67.5% [at 57.5 µM]. Besides, the growth, % of control in test [4] was determined as 57% [at 57.5 µM]. Besides, the cell viability, % of control (lower = more cytotoxic) in [5] worked out at 7.85% [at 92.2 µM]. Further, the viability (% of control) in test [6] was determined as 4.87% [at 92.2 µM]. Besides, the Potency entry in [7] and in [8] was “inactive” each time. Besides, in [9], the Potency is 0.34 µM (active).

Turning to `CN(C)CCOc1cc(-c2cn[nH]c2)ccc1NC(=O)C1COc2ccccc2O1` (stereo not given), the parasite growth, % of DMSO control in test [1] turned out to be 29.9%. Besides, the parasite growth remaining, % of DMSO control (lower = more inhibition) in [2] came out at 61.4%. Moreover, the parasite growth, % of control (lower = inhibition) in test [3] came out at 32.4%. The same compound had a growth, % of control in test [4] of 38.6%. The cell viability, % of control (lower = more cytotoxic) in test [5] turned out to be 73.4%. In addition, the viability (% of control) in test [6] was 34.9%. Besides, the Potency entry in test [7] and in [8] was “inactive” throughout. Further, the Potency in test [9] is 14.8 µM (active).

On to `C[C@]12CC[C@@H]3c4ccc(O)cc4CC[C@H]3[C@H]1[C@@H](O)[C@@H](O)[C@H]2O`, for which, in test [1], the parasite growth, % of DMSO control came to 5.15%. Moreover, the parasite growth remaining, % of DMSO control (lower = more inhibition) in [2] was found to be 9.25%. In addition, the parasite growth, % of control (lower = inhibition) in test [3] stood at 7.28%. This compound gave a growth, % of control in [4] of 2.52%. Besides, the cell viability, % of control (lower = more cytotoxic) in test [5] was 218%. In test [6], the viability (% of control) was 44.4%. The Potency entry in test [7] and in [8] was “inactive” each time. Besides, in test [9], the Potency is 20.9 µM (active).

Regarding `O=C(Nc1cccc(C(F)(F)F)c1)Nc1cc(S(=O)(=O)NC2CC2)ccc1-c1ccsc1`, in [1], the parasite growth, % of DMSO control amounted to 52.8%. For the same compound, in test [2], the parasite growth remaining, % of DMSO control (lower = more inhibition) came to 82.2%. For the same compound, the parasite growth, % of control (lower = inhibition) in test [3] turned out to be 51.8%. The compound further showed a growth, % of control in test [4] of 78.9%. For the same compound, the cell viability, % of control (lower = more cytotoxic) in test [5] was 316%. The viability (% of control) in [6] was found to be 68.8%. The Potency entry in [7] and in test [8] was “inactive” each time. In test [9], the Potency was 20.9 µM (active).

In [1], `CC(C)(CO)[C@@H](O)C(=O)NCCC(=O)O` returned a parasite growth, % of DMSO control of 92.1%. Further, the parasite growth remaining, % of DMSO control (lower = more inhibition) in test [2] worked out at 101%. Further, in [3], the parasite growth, % of control (lower = inhibition) was 114%. The same compound showed a growth, % of control in [4] of 102%. Also, in [5], the cell viability, % of control (lower = more cytotoxic) was 85%. Further, the viability (% of control) in test [6] amounted to 107%. Besides, the Potency result in test [7] and in [8] was “inactive” throughout. The Potency in test [9] is 20.9 µM (active).

`CC(C)[C@H](O)C(=O)N[C@@H](C)C(=O)N[C@@H]1C(=O)N(C)CCc2ccccc21`: in [1], the parasite growth, % of DMSO control was 13.3%. Besides, the parasite growth remaining, % of DMSO control (lower = more inhibition) in [2] is 14.9%. In addition, in [3], the parasite growth, % of control (lower = inhibition) was determined as 26.2%. Also, in [4], the growth, % of control turned out to be 17.8%. For the same compound, the cell viability, % of control (lower = more cytotoxic) in [5] worked out at 95.1%. Also, the viability (% of control) in [6] worked out at 95.1%. The Potency result in [7] and in test [8] was “inactive” each time. Further, the Potency in test [9] was 16.6 µM (active).

The values above are taken from PubChem BioAssay (NCATS).
